Our source for the Potency and outcome values is PubChem BioAssay (NCATS).

Each structure is given as a SMILES string. Records with an inconclusive call do not appear. Unmarked numbers belong to inactive results. The source made the active and inactive calls. Calls come from the whole dose curve; as a rule, active = well fitted curve in the direction sought with a large enough effect; inconclusive = small, poorly fitted or top-dose-only effect, or another doubt; inactive = no such curve, though single readings can be large; an effect the other way counts as inactive or inconclusive.

One experiment concerns MCC-13. The experiment in a line: qHTS assay to identify novel small-molecules to repurpose for Merkel cell carcinoma treatment (AID 1296009). Note: nearly all actives have a fitted effect of over 60% in size. As to conditions: MCC and control cell lines, CellTiter-Glo viability, 72 h; series mostly up to 46 µM. An outline of the steps: (§1)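 Cell viability, measured as CellTiter-Glo luminescence, was normalized between DMSO and no-cell wells. The cells had been exposed to 8- or 11-point compound dilutions for 72 hr at 37 degree celsius.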
In general terms: qHTS replaces the single test concentration by a dilution series.

The next experiment relates to MCC-26. Described as above. The conditions noted are these: MCC and control cell lines, CellTiter-Glo viability, 72 h; series mostly up to 46 µM. The gist of the method: as §1
In another experiment the test system is UISO. Described as above. The conditions noted are these: MCC and control cell lines, CellTiter-Glo viability, 72 h; series mostly up to 46 µM. An outline of the steps: as §1
On the technique in general: In ATP-based viability assays light output follows the ATP content of the culture.

The nature of experiment [1]: qHTS assay to identify inhibitors of the type 1 interferon - major histocompatibility complex class I in skeletal muscle: Counter screen cell viability and HiBit confirmation (AID 1347412). Note: nearly all actives have a fitted effect of over 60% in size. The conditions noted are these: iHSKM muscle cells + IFN-b, HiBiT or CellTiter-Glo, 24 h; Potency: HiBiT; Viability, at 45.9 µM (top of the series). An outline of the steps: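 After 24 h with human IFN-beta (4 ng/ml) and compound titrations (top 46 uM final, 1:3, 12 points), HLA-B HiBit myoblasts were lysed for either Nano-Glo HiBiT luminescence or CellTiter Glo viability on paired plates.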

The subject of the next experiment is C33A. The experiment in a line: Primary qHTS to identify gynecologic anti-cancer compounds using libraries of approved drugs and bioactive compounds (AID 1345084). Note: nearly all actives have a fitted effect of over 55% in size. The conditions noted are these: Gynecologic cancer cell panel viability, ATPlite luminescence, 48 h; series mostly up to 57.5 µM. The gist of the method: (§2)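 Cells, 1,000 per well, plated 16 h, then exposed 48 h at 37 C to compounds. Viability by ATPlite luminescence after 15 min at room temperature.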

Another experiment deals with CASKI. Described as above. As to conditions: Gynecologic cancer cell panel viability, ATPlite luminescence, 48 h; series mostly up to 57.5 µM. An outline of the steps: as §2
The test system of the next experiment is Es-2. The experiment is described as above. The conditions noted are these: Gynecologic cancer cell panel viability, ATPlite luminescence, 48 h; series mostly up to 57.5 µM. The gist of the method: as §2
The subject of the next experiment is HeLa. The experiment is described as above. The conditions noted are these: Gynecologic cancer cell panel viability, ATPlite luminescence, 48 h; series mostly up to 57.5 µM. An outline of the steps:
as §2

In a further experiment the test system is Hek293T. The experiment is described as above. As to conditions: Gynecologic cancer cell panel viability, ATPlite luminescence, 48 h, control line for the selectivity index; series mostly up to 57.5 µM. An outline of the steps: as §2
The next experiment concerns JEG-3. Described as above. As to conditions: Gynecologic cancer cell panel viability, ATPlite luminescence, 48 h; series mostly up to 57.5 µM. The gist of the method: as §2
A further experiment deals with PA-1. Described as above. The conditions noted are these: Gynecologic cancer cell panel viability, ATPlite luminescence, 48 h; series mostly up to 57.5 µM. The gist of the method: as §2
In another experiment the test system is Tov-21-G. The experiment is described as above. The conditions noted are these: Gynecologic cancer cell panel viability, ATPlite luminescence, 48 h; series mostly up to 57.5 µM. An outline of the steps: as §2
In another experiment the test system is Tov112D. The experiment is described as above. As to conditions: Gynecologic cancer cell panel viability, ATPlite luminescence, 48 h; series mostly up to 57.5 µM. An outline of the steps:
as §2

The subject of the next experiment is MKL-2. The experiment in a line: qHTS assay to identify novel small-molecules to repurpose for Merkel cell carcinoma treatment (AID 1296009). Note: nearly all actives have a fitted effect of over 60% in size. As to conditions: MCC and control cell lines, CellTiter-Glo viability, 72 h; series mostly up to 46 µM. An outline of the steps: as §1
For the next experiment, the system named is WaGa. The experiment is described as above. As to conditions: MCC and control cell lines, CellTiter-Glo viability, 72 h; series mostly up to 46 µM. The gist of the method: as §1
In another experiment the test system is OV90. The experiment in a line: Primary qHTS to identify gynecologic anti-cancer compounds using libraries of approved drugs and bioactive compounds (AID 1345084). Note: nearly all actives have a fitted effect of over 55% in size. As to conditions: Gynecologic cancer cell panel viability, ATPlite luminescence, 48 h; series mostly up to 57.5 µM. The gist of the method: as §2
Another experiment deals with SKOV3. The description is as above. As to conditions: Gynecologic cancer cell panel viability, ATPlite luminescence, 48 h; series mostly up to 57.5 µM. An outline of the steps: as §2
The next experiment concerns MKL-1. Put plainly: qHTS assay to identify novel small-molecules to repurpose for Merkel cell carcinoma treatment (AID 1296009). Note: nearly all actives have a fitted effect of over 60% in size. The conditions noted are these: MCC and control cell lines, CellTiter-Glo viability, 72 h; series mostly up to 46 µM. The gist of the method:
as §1

A further experiment has as its system NIH3T3. Described as above. As to conditions: MCC and control cell lines, CellTiter-Glo viability, 72 h; at 44.8 µM (top of the series) unless noted. The gist of the method:
as §1
Potency is the fitted concentration of half-maximal effect.

Take `Cc1cc(Nc2ncc3c(n2)N(C)C(=O)N(c2cc(NC(=O)c4cccc(C(F)(F)F)c4)ccc2C)C3)n(C)n1`: the Potency in the experiment on MCC-13 is 2.09 µM (active); with MCC-26, 1.18 µM (active); in the experiment with UISO, 0.526 µM (active); in experiment [1], 0.883 µM (active).

As to `CCc1nc(-c2cccc(C)c2)c(-c2ccnc(NC(=O)c3ccccc3)c2)s1`, the Potency result in the experiment with MCC-13, in the experiment on MCC-26, with C33A, in the experiment with CASKI, in the experiment with Es-2 and in the experiment with HeLa was “inactive” throughout. For the same compound, the Potency entry in the experiment on Hek293T, with JEG-3, in the experiment on PA-1, with Tov-21-G and in the experiment with Tov112D was “inactive” throughout.

Take `O=C1CSC(=O)N1C(CCc1ccncc1)COc1ccc(-c2cccc([N+](=O)[O-])c2)cc1` (stereo not drawn): the Potency result in the experiment on MCC-13 and in the experiment with MCC-26 was “inactive” in each case. In addition, the Potency is 18.7 µM (active) in the experiment on MKL-2, 13.2 µM (active) in the experiment on UISO and 16.6 µM (active) in the experiment on WaGa.

With `Cc1ccc(-n2[nH]c(C)c(N=Nc3cccc(-c4cccc(C(=O)O)c4)c3O)c2=O)cc1C`, the Potency result with MCC-13, in the experiment on MCC-26, in the experiment with C33A, in the experiment with CASKI, in the experiment with HeLa and in the experiment with JEG-3 was “inactive” in each case. For the same compound, the Potency result in the experiment on OV90 and with SKOV3 was “inactive” in each case. Besides, the Potency with PA-1 was 1.58 µM (active).

On to `CCCc1nc(C(C)(C)O)c(C(=O)O)n1Cc1ccc(-c2ccccc2-c2nn[nH]n2)cc1`, for which the Potency result in the experiment on MCC-13, with MKL-1, with MKL-2, in the experiment on UISO and in the experiment with WaGa was “inactive” in each case. For the same compound, in the experiment with NIH3T3, the result was inactive.

Take `C=C1C(=O)O[C@H]2[C@@H]1CCC(C)=CCC[C@@]1(C)O[C@@H]21`: the Potency with MCC-13 is 16.6 µM (active); in the experiment with MKL-1 it was 7.43 µM (active); in the experiment with MKL-2, 1.87 µM (active); with UISO, 14.8 µM (active); in the experiment with WaGa it was 7.43 µM (active).

Turning to `O=C(O)C[C@H](O)C[C@H](O)C=Cc1c(C2CC2)nc2ccccc2c1-c1ccc(F)cc1`, the Potency in the experiment with MCC-13 is 5.9 µM (active); in the experiment with MKL-1 it was 5.9 µM (active); in the experiment with MKL-2, 3.32 µM (active); in the experiment on UISO, 2.35 µM (active); with WaGa it was 7.43 µM (active).

As to `CN(C)c1ccc2cc(C(=O)N[C@@H](CCCN=C(N)CCl)C(=O)NCc3ccccc3)ccc2c1`, the Potency entry with MCC-13 and in the experiment with MCC-26 was “inactive” throughout. In addition, the Potency was 26.4 µM (active) in the experiment with MKL-2 and 13.2 µM (active) with UISO.

Take `CCC(C(=O)O)C1CCC(C)C(C(C)C(O)C(C)C(=O)C(CC)C2OC3(C=CC(O)[C@@]4(CC[C@](C)(C5CC[C@@](O)(CC)C(C)O5)O4)O3)C(C)CC2C)O1` (stereo partly drawn): the Potency was 10.5 µM (active) in the experiment with MCC-13; 2.96 µM (active) in the experiment on MKL-1; 3.32 µM (active) with MKL-2; 3.72 µM (active) in the experiment on UISO; 2.96 µM (active) in the experiment with WaGa.

Regarding `CCCCCCCCc1ccc(CCC(N)(CO)CO)cc1`, the Potency entry with MCC-13, in the experiment with MCC-26 and with WaGa was “inactive” each time.

Regarding `c1cc(N[C@@H]2CCNC2)nc(-c2cnc3ccc(-c4cn[nH]c4)cn23)c1`, in the experiment with Es-2, the Potency result is “inactive”. For the same compound, the Potency in the experiment with Tov112D was 14.1 µM (active).

For `C=CC(=O)Nc1ccc2ncnc(Nc3ccc(OCc4cccc(F)c4)c(Cl)c3)c2c1`, the Potency entry in the experiment on Es-2 was “inactive”. In addition, the Potency in the experiment with Tov-21-G was 10 µM (active).

With `Cc1cnc(Nc2ccc(CN3CCOCC3)cc2)nc1Nc1cccc(S(=O)(=O)NC(C)(C)C)c1`, the Potency is 2.24 µM (active) in the experiment with Tov-21-G and 5.01 µM (active) in the experiment with Tov112D.
